Most compounds without a hit are left out; they make up all but 3.8% or so of the library.
A549 tox-1 – kills or reduces viability of A549 cells in Nrf2 counter-screen | AID 504648 | Potency, µM (top dose mostly 46 µM), usual class: inhibitors | 390,000 tested, 0.16% active | A549 ARE-Fluc cells, CellTiter-Fluor viability, 18-24 h
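A549 ARE_Fluc cells in 5% FBS OPTI-MEM were exposed to compounds in concentration-response for 18-24 h at 37 deg C. Viability was read by CellTiter-Fluor fluorescence (Ex 405/Em 525) after 30 min, before the luciferase read.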
ATXN2 expr inh – reduces ATXN2 reporter expression in HEK-293 cells; AID 1745845; 360,000 tested, 0.72% active; Potency, µM (series often up to 57 µM), usual class: inhibitors; HEK-293 ATXN2-luciferase reporter, luminescence, 24 h; further: nearly all actives have a fitted effect of over 55% in size
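qHTS (up to 57 uM final) was run with 24 h compound exposure of reporter cells at 37 °C. Each well was multiplexed: SteadyGlo luminescence measured ATXN2-luciferase expression after a fluorogenic Gly-Phe-AFC viability readout (25 uM final).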
Nrf2 inh – inhibitors of Nrf2 signaling | A549 ARE-Fluc reporter, luciferase luminescence, 18-24 h | Potency, µM (highest dose often 46 µM), usual class: inhibitors | 360,000 tested, 2.1% active; further: nearly all actives have a fitted effect of over 60% in size
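Nrf2 activity is the BugLite luminescence, read 15 min after reagent at room temperature, following CellTiter-Fluor cytotoxicity readout (30 min, 37C). Compound titrations were applied for 18-24 h to 5000 A549 ARE_Fluc cells/well in 5% FBS OPTI-MEM.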
ATXN viability – reduces viability in counter-screen for ATXN expression inhibitors. 400,000 tested, 0.49% active. AID 651635. S2 cells (HEK-293 line with an ATXN2-luciferase reporter) viability, CellTiter-Fluor protease fluorescence, 24 h. Potency, µM (highest dose often 56.7 µM), usual class: cytotoxic; further: nearly all actives have a fitted effect of over 40% in size
HepG2 viability – counter-screen for TGF-b inhibitors: cytotoxicity in HepG2 cells; HepG2 CAGA-GFP viability, ATP luminescence, 18 h; Potency, µM (highest dose often 46.1 µM), usual class: cytotoxic; 410,000 tested, 0.76% active; AID 588856
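CellTiter-Glo luminescence gave cytotoxicity after 18 hours at 37 degrees C. The cells were HepG2 CAGA-GFP in 1% FBS DMEM, stimulated with 500 pg/mL TGF-beta after compound addition. %Activity was normalised to no-cell wells (complete cell-killing) and DMSO (no toxicity), and curves were fitted and classified.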
TGFb SMAD3 inh – TGF-b pathway inhibition; HepG2 CAGA-GFP TGF-b/SMAD3 reporter, GFP fluorescence, 18 h; TGF-beta stimulated, 500 pg/mL final; Potency, µM (doses to about 46.1 µM), most hits filed as inhibitors; 410,000 tested, 1.2% active; further: nearly all actives have a fitted effect of over 65% in size
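HEPG2 CAGA-GFP reporter cells (1000/well, DMEM with 1% FBS) received compounds, then recombinant TGF-beta at 500 pg/mL final for 18 hours at 37 degrees C. Per-cell GFP summed per well was normalised to unstimulated and stimulated DMSO controls before curve fitting.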
FLuc counter 3 – blocks purified firefly luciferase in Nrf2 counterscreen; shares compounds with Nrf2 inh; Potency, µM (highest dose often 57.5 µM), most hits filed as inhibitors; AID 720522; purified firefly luciferase, luminescence inhibition; 1,400 tested, 4% active; further: nearly all actives have a fitted effect of over 65% in size
Target sequence (P08659 whole entry, looked up): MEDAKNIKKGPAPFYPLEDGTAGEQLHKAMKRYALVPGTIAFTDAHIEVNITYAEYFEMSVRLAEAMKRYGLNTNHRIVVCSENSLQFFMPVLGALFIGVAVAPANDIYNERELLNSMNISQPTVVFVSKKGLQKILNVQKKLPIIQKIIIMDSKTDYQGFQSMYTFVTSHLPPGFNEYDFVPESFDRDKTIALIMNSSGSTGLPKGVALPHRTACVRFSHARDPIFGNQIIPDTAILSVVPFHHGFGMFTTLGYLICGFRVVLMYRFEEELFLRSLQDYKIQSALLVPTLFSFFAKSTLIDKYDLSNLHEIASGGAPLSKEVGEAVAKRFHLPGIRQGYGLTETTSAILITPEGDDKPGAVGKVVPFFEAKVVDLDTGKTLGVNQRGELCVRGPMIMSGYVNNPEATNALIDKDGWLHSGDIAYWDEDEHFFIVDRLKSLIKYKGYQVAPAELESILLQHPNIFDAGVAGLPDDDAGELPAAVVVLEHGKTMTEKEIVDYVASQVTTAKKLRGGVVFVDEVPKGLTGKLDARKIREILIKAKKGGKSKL
A549 tox-2 – A549 cytotoxicity, Nrf2 inhibitor counterscreen; shares compounds with Nrf2 inh; A549 ARE-Fluc cells, cytotoxicity counterscreen; Potency, µM (top dose mostly 46.1 µM), hits mostly inhibitors; 1,400 tested, 2% active;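 further: cells exposed to compounds for 18 to 24 hours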
Nrf2 ARE inh – reduces Nrf2 ARE reporter signal in A549 cells. shares compounds with Nrf2 inh. A549 ARE-firefly luciferase reporter, luminescence. Potency, µM (top dose mostly 46.1 µM), most hits filed as inhibitors. 1,400 tested, 74% active; further: nearly all actives have a fitted effect of over 65% in size
Each line names hits and unclear results; the compound was inactive in the other large screens (follow-up assays come after a bar, where shown); ! = a repeat was not active. The call rests on the fitted dose curve; in most records, active means well fitted curve in the direction sought with a large enough effect; inconclusive means small, poorly fitted or top-dose-only effect, or another doubt; inactive means no such curve, though single readings can be large; an effect the other way counts as inactive or inconclusive.

CCOc1ccc(Cc2nc(C)c(CC(=O)N3CCCCC3)c(=O)[nH]2)cc1	none
Fc1ccccc1N1CCN(c2c3c(nc4nncn24)CCC3)CC1	none
COc1ccc([C@@]23Oc4cc(OC)cc(OC)c4[C@]2(O)[C@H](O)[C@H](C(=O)N(C)C)[C@H]3c2ccccc2)cc1	A549 tox-1 inconclusive, Nrf2 inh 0.021µM, ATXN viability inconclusive | FLuc counter 3 inactive | A549 tox-2 inconclusive | Nrf2 ARE inh 0.015µM
O=C(Nc1cccc(F)c1)C1CCN(S(=O)(=O)c2cccc3nsnc23)CC1	Nrf2 inh 0.0082µM, TGFb SMAD3 inh inconclusive (no result: ATXN2 expr inh, ATXN viability) | FLuc counter 3 inactive | A549 tox-2 inactive | Nrf2 ARE inh inactive
Cc1cc(NC(=O)c2cc(-c3ccc(F)cc3)on2)nn1Cc1ccc(Cl)cc1	Nrf2 inh 6.5µM (no result: ATXN2 expr inh, ATXN viability) | FLuc counter 3 inactive | A549 tox-2 inactive | Nrf2 ARE inh 2.9µM
CCOc1ccc(S(=O)(=O)NCc2ccncc2)cc1NC(=O)c1ccccc1F	Nrf2 inh 2.6µM | FLuc counter 3 inactive | A549 tox-2 inactive | Nrf2 ARE inh inconclusive
Cc1csc2ncnc(NC3CCN(Cc4ccccc4)CC3)c12	ATXN2 expr inh inconclusive, Nrf2 inh 9.2µM | FLuc counter 3 inactive | A549 tox-2 inactive | Nrf2 ARE inh 4.1µM
COc1cc2c(NC3CCN(C(C)C)CC3)nc(N3CCCN(C)CC3)nc2cc1OCCCN(C)C	TGFb SMAD3 inh 10µM (no result: A549 tox-1, ATXN2 expr inh, Nrf2 inh, ATXN viability) | FLuc counter 3 inactive | A549 tox-2 inconclusive | Nrf2 ARE inh 1.6µM
CC(C)(C)c1ccc(C(=O)NCc2cccnc2)cc1	ATXN viability inconclusive
CC(C)(C)OC(=O)NCCCC[C@H](NC(=O)c1nc[nH]c1C(=O)NC(c1ccccc1)c1ccccc1)C(=O)OC(C)(C)C	A549 tox-1 inconclusive, Nrf2 inh 3.7µM, TGFb SMAD3 inh inconclusive | FLuc counter 3 inactive | A549 tox-2 inconclusive | Nrf2 ARE inh 21µM
CCN(C)c1ccc(/C=C/c2ccnc3ccccc23)cc1	none (no result: A549 tox-1, ATXN2 expr inh, Nrf2 inh, ATXN viability)
CCS(=O)(=O)CCSc1nc2ccccc2o1	none
CC(C)n1nc(C(=O)Nc2cccc(S(=O)(=O)N3CCOCC3)c2)c2ccccc2c1=O	none
CCOc1ccc(S(=O)(=O)NCc2ccncc2)cc1NC(=O)c1ccccc1	Nrf2 inh 0.46µM, TGFb SMAD3 inh inconclusive | FLuc counter 3 inactive | A549 tox-2 inactive | Nrf2 ARE inh 3.7µM
CN(CC(=O)Nc1cccc(C(F)(F)F)c1)C1=NS(=O)(=O)c2ccccc21	none
Cc1cc(/C=C(\C#N)C(=O)Nc2ccc(F)cc2)c(C)n1-c1ccc(N2CCOCC2)c([N+](=O)[O-])c1	Nrf2 inh inconclusive
COc1ccc(Cn2cccc(NC(=O)Nc3cccc(C#N)c3)c2=O)cc1	Nrf2 inh 5.2µM | FLuc counter 3 inactive | A549 tox-2 inactive | Nrf2 ARE inh inconclusive
O=C(NC1CCCCCC1)c1ccco1	none (no result: ATXN2 expr inh)
CC(=O)c1ccc(NC(=O)C(C)OC(=O)c2ccc(NS(=O)(=O)c3ccc(F)c(F)c3)cc2)cc1 (centres undefined)	Nrf2 inh inconclusive, TGFb SMAD3 inh inconclusive

Source: PubChem BioAssay (National Center for Advancing Translational Sciences (NCATS))
